Reference: PubChem BioAssay
Unmarked numbers belong to inactive results. The source made the active and inactive calls.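 The calls were made as follows, unless noted: active = normalized viability below 100% at a tested concentration; inactive = the rest.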

Tests used:
[1] = biological target: NAD(+) hydrolase SARM1 (Homo sapiens) (UniProt Q6SZW1); assay: SARM1 TIR NADase inhibitors, cell lysate, NAD-Glo luminescence (AID 1508614;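 active = compound whose remaining NAD level is above about 45 nM, limit read from the data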;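 also: higher remaining NAD means stronger inhibition of SARM1 NADase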); conditions: SAM-TIR HEK293T lysate NADase, at 1 µM, active compounds read high
Sequence of NAD(+) hydrolase SARM1 (Homo sapiens) (Q6SZW1 whole entry, looked up): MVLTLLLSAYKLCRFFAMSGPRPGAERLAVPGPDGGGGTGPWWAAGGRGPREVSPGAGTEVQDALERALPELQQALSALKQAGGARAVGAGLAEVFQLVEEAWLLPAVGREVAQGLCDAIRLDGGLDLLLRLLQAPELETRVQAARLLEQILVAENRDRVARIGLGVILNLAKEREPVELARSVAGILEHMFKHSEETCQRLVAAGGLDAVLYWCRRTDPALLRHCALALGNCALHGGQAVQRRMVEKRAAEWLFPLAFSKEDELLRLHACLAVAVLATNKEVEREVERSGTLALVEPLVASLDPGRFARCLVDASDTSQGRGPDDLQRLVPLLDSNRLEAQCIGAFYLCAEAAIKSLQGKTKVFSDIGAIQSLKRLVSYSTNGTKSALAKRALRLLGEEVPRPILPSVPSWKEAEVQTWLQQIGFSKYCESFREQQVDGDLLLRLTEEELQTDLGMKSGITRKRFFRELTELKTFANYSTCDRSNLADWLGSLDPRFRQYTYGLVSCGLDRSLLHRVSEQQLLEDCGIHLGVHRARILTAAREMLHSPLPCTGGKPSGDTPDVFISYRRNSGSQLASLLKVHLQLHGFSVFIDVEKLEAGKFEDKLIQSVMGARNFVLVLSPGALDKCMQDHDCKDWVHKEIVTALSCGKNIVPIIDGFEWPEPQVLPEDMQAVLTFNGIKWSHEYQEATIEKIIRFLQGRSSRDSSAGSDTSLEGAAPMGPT

[2] = ovarian cancer cell viability with rucaparib, profiling panel, oncology-focused library, rucaparib conditional (AID 1508598); conditions: patient-derived ovarian cancer cells, CellTiter-Glo viability, 144 h, active compounds read low
[3] = at 0.000305 µM, OCI-C5x cells, with rucaparib 10 µM, 100% = cells with rucaparib alone
[4] = at 0.000305 µM, OCI-C5x cells, without rucaparib
[5] = at 0.000305 µM, OCI-P5x cells, with rucaparib 20 µM, 100% = cells with rucaparib alone
[6] = at 0.000305 µM, OCI-P5x cells, without rucaparib
[7] = at 0.00122 µM, OCI-C5x cells, with rucaparib 10 µM, 100% = cells with rucaparib alone
[8] = at 0.00122 µM, OCI-C5x cells, without rucaparib
[9] = at 0.00122 µM, OCI-P5x cells, with rucaparib 20 µM, 100% = cells with rucaparib alone
[10] = at 0.00122 µM, OCI-P5x cells, without rucaparib
[11] = at 0.00488 µM, OCI-C5x cells, with rucaparib 10 µM, 100% = cells with rucaparib alone
[12] = at 0.00488 µM, OCI-C5x cells, without rucaparib
[13] = at 0.00488 µM, OCI-P5x cells, with rucaparib 20 µM, 100% = cells with rucaparib alone
[14] = at 0.00488 µM, OCI-P5x cells, without rucaparib
[15] = at 0.0195 µM, OCI-C5x cells, with rucaparib 10 µM, 100% = cells with rucaparib alone
[16] = at 0.0195 µM, OCI-C5x cells, without rucaparib
[17] = at 0.0195 µM, OCI-P5x cells, with rucaparib 20 µM, 100% = cells with rucaparib alone
[18] = at 0.0195 µM, OCI-P5x cells, without rucaparib
[19] = at 0.0781 µM, OCI-C5x cells, with rucaparib 10 µM, 100% = cells with rucaparib alone
[20] = at 0.0781 µM, OCI-C5x cells, without rucaparib
[21] = at 0.0781 µM, OCI-P5x cells, with rucaparib 20 µM, 100% = cells with rucaparib alone
[22] = at 0.0781 µM, OCI-P5x cells, without rucaparib
[23] = at 0.313 µM, OCI-C5x cells, with rucaparib 10 µM, 100% = cells with rucaparib alone
[24] = at 0.313 µM, OCI-C5x cells, without rucaparib
[25] = at 0.313 µM, OCI-P5x cells, with rucaparib 20 µM, 100% = cells with rucaparib alone
[26] = at 0.313 µM, OCI-P5x cells, without rucaparib
[27] = at 1.25 µM, OCI-C5x cells, with rucaparib 10 µM, 100% = cells with rucaparib alone
[28] = at 1.25 µM, OCI-C5x cells, without rucaparib
[29] = at 1.25 µM, OCI-P5x cells, with rucaparib 20 µM, 100% = cells with rucaparib alone
[30] = at 1.25 µM, OCI-P5x cells, without rucaparib
[31] = at 5 µM, OCI-C5x cells, with rucaparib 10 µM, 100% = cells with rucaparib alone
[32] = at 5 µM, OCI-C5x cells, without rucaparib
[33] = at 5 µM, OCI-P5x cells, with rucaparib 20 µM, 100% = cells with rucaparib alone
[34] = at 5 µM, OCI-P5x cells, without rucaparib

In the case of `C[C@]12CC[C@@H]3c4ccc(O)cc4CC[C@H]3[C@@H]1C[C@H](O)[C@@H]2O`, the remaining NAD [1] is reported as 48 nM (active).
In the case of `C[C@]12CC[C@H]3c4ccc(O)cc4CC[C@H]3[C@@H]1CC[C@H]2O`, the viability [2, 3] is reported as 95.7% (active), the viability [2, 4] is reported as 130% and the viability [2, 5] is reported as 103%. The viability [2, 6] was 110%, the viability [2, 7] was 105% and the viability [2, 8] was 111%. For the same compound, the viability [2, 9] was 101%, the viability [2, 10] was 116% and the viability [2, 11] was 109%. For the same compound, the viability [2, 12] was 124%, the viability [2, 13] was 104% and the viability [2, 14] was 112%. For the same compound, the viability [2, 15] was 99.5% (active), the viability [2, 16] was 115% and the viability [2, 17] was 109%. The viability [2, 18] was 112%, the viability [2, 19] was 100% and the viability [2, 20] was 119%. It also gave a viability [2, 21] of 108%, a viability [2, 22] of 109% and a viability [2, 23] of 108%. The viability [2, 24] was 118%, the viability [2, 25] was 100% and the viability [2, 26] was 114%. For the same compound, the viability [2, 27] was 100%, the viability [2, 28] was 124% and the viability [2, 29] was 110%. The viability [2, 30] was 113%, the viability [2, 31] was 81% (active) and the viability [2, 32] was 94.8% (active). For the same compound, the viability [2, 33] was 107% and the viability [2, 34] was 110%.
Work on `COc1cc2c(cc1O)CC[C@@H]1[C@H]2CC[C@]2(C)[C@H](O)CC[C@@H]12` yielded a viability [2, 3] of 113%, a viability [2, 4] of 107% and a viability [2, 5] of 106%. For the same compound, the viability [2, 6] was 96.3% (active), the viability [2, 7] was 116% and the viability [2, 8] was 111%. The viability [2, 9] was 99.4% (active), the viability [2, 10] was 104% and the viability [2, 11] was 119%. The viability [2, 12] was 118%, the viability [2, 13] was 109% and the viability [2, 14] was 108%. The viability [2, 15] was 103%, the viability [2, 16] was 105% and the viability [2, 17] was 95.3% (active). For the same compound, the viability [2, 18] was 105%, the viability [2, 19] was 105% and the viability [2, 20] was 105%. For the same compound, the viability [2, 21] was 102%, the viability [2, 22] was 104% and the viability [2, 23] was 124%. The viability [2, 24] was 107%, the viability [2, 25] was 106% and the viability [2, 26] was 105%. The viability [2, 27] was 107%, the viability [2, 28] was 96.8% (active) and the viability [2, 29] was 104%. For the same compound, the viability [2, 30] was 66.5% (active), the viability [2, 31] was 124% and the viability [2, 32] was 101%. For the same compound, the viability [2, 33] was 98.9% (active) and the viability [2, 34] was 97.5% (active).
With `C[C@]12CCC(=O)C=C1CC[C@@H]1[C@H]2[C@H](O)C[C@@]2(C)[C@H]1CC[C@@]2(O)C(=O)CO` the viability [2, 3] was 107%, the viability [2, 4] was 119% and the viability [2, 5] was 105%. It also gave a viability [2, 6] of 115%, a viability [2, 7] of 109% and a viability [2, 8] of 116%. The viability [2, 9] was 98.6% (active), the viability [2, 10] was 109% and the viability [2, 11] was 114%. It also gave a viability [2, 12] of 121%, a viability [2, 13] of 102% and a viability [2, 14] of 117%. The viability [2, 15] was 110%, the viability [2, 16] was 128% and the viability [2, 17] was 109%. The viability [2, 18] was 112%, the viability [2, 19] was 112% and the viability [2, 20] was 132%. For the same compound, the viability [2, 21] was 103%, the viability [2, 22] was 115% and the viability [2, 23] was 103%. It also gave a viability [2, 24] of 119%, a viability [2, 25] of 104% and a viability [2, 26] of 114%. For the same compound, the viability [2, 27] was 111%, the viability [2, 28] was 118% and the viability [2, 29] was 103%. It also gave a viability [2, 30] of 114%, a viability [2, 31] of 125% and a viability [2, 32] of 120%. The viability [2, 33] was 103% and the viability [2, 34] was 99.3% (active).
Work on `COc1cc([C@H]2c3cc4c(cc3[C@@H](O[C@@H]3O[C@@H]5CO[C@@H](c6cccs6)O[C@H]5[C@H](O)[C@H]3O)[C@H]3COC(=O)[C@H]23)OCO4)cc(OC)c1O` yielded a viability [2, 3] of 104%, a viability [2, 4] of 117% and a viability [2, 5] of 100%. For the same compound, the viability [2, 6] was 116%, the viability [2, 7] was 115% and the viability [2, 8] was 111%. The viability [2, 9] was 102%, the viability [2, 10] was 109% and the viability [2, 11] was 97.4% (active). It also gave a viability [2, 12] of 104%, a viability [2, 13] of 100% and a viability [2, 14] of 109%. For the same compound, the viability [2, 15] was 73.9% (active), the viability [2, 16] was 81.6% (active) and the viability [2, 17] was 102%. For the same compound, the viability [2, 18] was 102%, the viability [2, 19] was 63.2% (active) and the viability [2, 20] was 73.7% (active). The viability [2, 21] was 87.9% (active), the viability [2, 22] was 60.7% (active) and the viability [2, 23] was 78.4% (active). The viability [2, 24] was 56.8% (active), the viability [2, 25] was 71% (active) and the viability [2, 26] was 35.6% (active). The viability [2, 27] was 33.4% (active), the viability [2, 28] was 21.2% (active) and the viability [2, 29] was 54.6% (active). The viability [2, 30] was 23.6% (active), the viability [2, 31] was 8.34% (active) and the viability [2, 32] was 7.07% (active).
